From PubChem BioAssay (NCATS) come the findings set out here.

Records with an inconclusive call do not appear. Calls of active or inactive are those of the source. The call rests on the fitted dose curve; in most records, active means well fitted curve in the direction sought with a large enough effect; inconclusive means small, poorly fitted or top-dose-only effect, or another doubt; inactive means no such curve, though single readings can be large; an effect the other way counts as inactive or inconclusive.

Assay [1] in a line: Quantitative High-Throughput drug screen in 47 multiple myeloma cell lines against the NCATS MIPE library collection: EJM_DSMZ cell viability assay (AID 1918926; further: nearly all actives have a fitted effect of over 30% in size). A digest of the protocol:
(§1)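 CellTiter-Glo ATP luminescence gave viability after 48 h compound treatment at 37C of 500 multiple myeloma cells per well. Normalisation used DMSO-only wells as 100% and media-only wells as 0% viability; primary qHTS of approved and investigational drugs.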

Assay [2] is described as follows: Quantitative High-Throughput drug screen in 47 multiple myeloma cell lines against the NCATS MIPE library collection: AMO1_DSMZ cell viability assay (AID 1918927; further: nearly all actives have a fitted effect of over 30% in size). The gist of the method:
as §1

Assay [3] can be described thus: Quantitative High-Throughput drug screen in 47 multiple myeloma cell lines against the NCATS MIPE library collection: ARP1_JJKsccF8 cell viability assay (AID 1918928; further: nearly all actives have a fitted effect of over 40% in size). The gist of the method:
(§2)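 Cell viability inhibition in this qHTS is measured via ATP content (CellTiter-Glo) after 48 h drug exposure at 37 °C. Wells hold 500 cells; DMSO-treated wells define 100% and medium-only wells 0%.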

Assay [4] is described as follows: Quantitative High-Throughput drug screen in 47 multiple myeloma cell lines against the NCATS MIPE library collection: Karpas620_DSMZ cell viability assay (AID 1918959). Further: nearly all actives have a fitted effect of over 30% in size. The gist of the method:
(§3)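 Myeloma cells (500 per well) were exposed to MIPE 4.0 compounds by pin transfer and incubated 48 hours at 37C, 5% CO2. Viability was read as ATP by CellTiter-Glo luminescence, normalised to DMSO (100%) and media-only (0%) wells.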

Assay [5] is described as follows: Quantitative High-Throughput drug screen in 47 multiple myeloma cell lines against the NCATS MIPE library collection: KMM1_JCRB cell viability assay (AID 1918960). Further: nearly all actives have a fitted effect of over 30% in size. A digest of the protocol:
as §2

Assay [6] in a line: Quantitative High-Throughput drug screen in 47 multiple myeloma cell lines against the NCATS MIPE library collection: JIM1_ECACC cell viability assay (AID 1918964). A digest of the protocol: as §1
Assay [7] is described as follows: Quantitative High-Throughput drug screen in 47 multiple myeloma cell lines against the NCATS MIPE library collection: Karpas25_ECACC cell viability assay (AID 1918968; further: nearly all actives have a fitted effect of over 35% in size). The gist of the method:
as §1

A short description of assay [8]: Quantitative High-Throughput drug screen in 47 multiple myeloma cell lines against the NCATS MIPE library collection: KMS12PE_JCRB cell viability assay (AID 1918972). Further: nearly all actives have a fitted effect of over 30% in size. The gist of the method: as §1
Assay [9] can be described thus: Quantitative High-Throughput drug screen in 47 multiple myeloma cell lines against the NCATS MIPE library collection: KMS20_JCRB cell viability assay (AID 1918973). Further: nearly all actives have a fitted effect of over 45% in size. The gist of the method:
as §1

The nature of assay [10]: Quantitative High-Throughput drug screen in 47 multiple myeloma cell lines against the NCATS MIPE library collection: KMS21BM_JCRB cell viability assay (AID 1918974). Particulars: ATP luminescence, 48 h; viability: at 45.8 µM (top of the series) unless noted. The gist of the method:
as §1

The nature of assay [11]: Quantitative High-Throughput drug screen in 47 multiple myeloma cell lines against the NCATS MIPE library collection: Karpas417_ECACC cell viability assay (AID 1918961). The settings on record: Karpas417 myeloma viability, CellTiter-Glo ATP luminescence, 48 h; viability (% of DMSO): at 45.8 µM (top of the series). The gist of the method:
as §1

Assay [12] can be described thus: Quantitative High-Throughput drug screen in 47 multiple myeloma cell lines against the NCATS MIPE library collection: KHM11_PLB cell viability assay (AID 1918962). Further: nearly all actives have a fitted effect of over 35% in size. A digest of the protocol: as §3
Assay [13] in a line: Quantitative High-Throughput drug screen in 47 multiple myeloma cell lines against the NCATS MIPE library collection: JIM3_ECACC cell viability assay (AID 1918963; further: nearly all actives have a fitted effect of over 35% in size). A digest of the protocol:
as §3

Assay [14] in a line: Quantitative High-Throughput drug screen in 47 multiple myeloma cell lines against the NCATS MIPE library collection: INA6_PLB cell viability assay (AID 1918965; further: nearly all actives have a fitted effect of over 55% in size). A digest of the protocol: as §1
Assay [15] can be described thus: Quantitative High-Throughput drug screen in 47 multiple myeloma cell lines against the NCATS MIPE library collection: JJN3_DSMZ cell viability assay (AID 1918966; further: nearly all actives have a fitted effect of over 50% in size). The gist of the method:
as §1

The nature of assay [16]: Quantitative High-Throughput drug screen in 47 multiple myeloma cell lines against the NCATS MIPE library collection: H1112_PLB cell viability assay (AID 1918967; further: nearly all actives have a fitted effect of over 30% in size). The gist of the method:
as §1

Assay [17] is described as follows: Quantitative High-Throughput drug screen in 47 multiple myeloma cell lines against the NCATS MIPE library collection: KMS27_JCRB cell viability assay (AID 1918970). Further: nearly all actives have a fitted effect of over 30% in size. The gist of the method: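 Viability inhibition screen, 48 h compound exposure, luminescent ATP read-out.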
Assay [18] is described as follows: Quantitative High-Throughput drug screen in 47 multiple myeloma cell lines against the NCATS MIPE library collection: KMS12BM_JCRB cell viability assay (AID 1918971). Further: nearly all actives have a fitted effect of over 35% in size. The gist of the method: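 Inhibition of cell viability is measured here. Each line was plated at 500 cells per well, treated with MIPE 4.0 drugs, kept 48 hours at 37C, then assayed for ATP content by CellTiter-Glo luminescence.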

Assay [19] in a line: Quantitative High-Throughput drug screen in 47 multiple myeloma cell lines against the NCATS MIPE library collection: ARD_JJKsccE7 cell viability assay (AID 1918929). The gist of the method: as §1
Potency means the concentration at half of the fitted maximal effect.

On to `O=C(O)[C@H](Cc1c[nH]c2ccccc12)N1C(=O)c2ccccc2C1=O`, for which the Potency result in assay [1], in assay [2], in [3], in assay [4], in [5] and in [6] was “inactive” each time. For the same compound, the Potency result in [7], in [8], in assay [9] and in assay [10] was “inactive” each time.
In the case of `CNC(=O)c1c(F)cccc1Nc1nc(Nc2cc3c(cc2OC)CCN3C(=O)CN(C)C)nc2[nH]ccc12`, the Potency in assay [1] is 0.209 µM (active); in assay [3] it was 5.26 µM (active); in assay [12] it was 9.35 µM (active); in assay [13], 0.105 µM (active); in assay [14], 5.9 µM (active); in [15], 6.62 µM (active). The Potency is 1.87 µM (active) in assay [16], 93.5 nM (active) in assay [7], 14.8 µM (active) in [18] and 118 nM (active) in assay [9]. Besides, the Potency result in assay [11] and in assay [17] was “inactive” in each case.
On to `Cc1ccc(C(=O)Nc2cccc(C(F)(F)F)c2)cc1-c1ccc2nc(NCCN3CCOCC3)ncc2c1`, for which the Potency in [1] is 16.6 µM (active); in [2], 3.72 µM (active); in assay [3], 8.33 µM (active); in [4] it was 2.64 µM (active); in assay [11], 1.18 µM (active); in [12] it was 0.743 µM (active). Moreover, the Potency is 13.2 µM (active) in assay [13]; 3.32 µM (active) in assay [14]; 16.6 µM (active) in assay [15]; 14.8 µM (active) in assay [16]; 8.33 µM (active) in [18]; 2.64 µM (active) in assay [8]. Further, the Potency in assay [9] is 1660 nM (active); in [10] it was 1.66 µM (active).
`CNc1nccc(-c2cccnc2Oc2cc(C(=O)Nc3cccc(C(F)(F)F)c3)ccc2C)n1`: the Potency in assay [1] is 16.6 µM (active); in assay [3], 23.5 µM (active); in [4], 5.9 µM (active); in [12], 1.05 µM (active); in assay [6] it was 8.33 µM (active); in [14], 4.18 µM (active). Further, the Potency is 14.8 µM (active) in assay [16], 7.43 µM (active) in assay [17], 10.5 µM (active) in assay [8] and 9350 nM (active) in assay [9].
With `Nc1nc(-c2nn(Cc3ccccc3F)c3ncccc23)nc(N)c1N1CCOCC1`, the Potency result in assay [1], in assay [3], in [6], in assay [15], in assay [16] and in assay [18] was “inactive” throughout. Moreover, in assay [2], the Potency is 20.9 µM (active). In assay [11], the viability (% of DMSO) was 86.8% (active).
Take `Nc1ncnc2c1c(-c1cnc3[nH]ccc3c1)nn2C1CCCC1`: the Potency in assay [1] is 6.62 µM (active); in assay [2], 0.662 µM (active); in [3], 0.743 µM (active); in assay [19] it was 1.32 µM (active); in assay [4], 0.662 µM (active); in assay [5], 0.0662 µM (active). Further, the Potency in assay [12] was 0.296 µM (active); in [13], 4.69 µM (active); in [6], 0.526 µM (active); in [14], 0.209 µM (active); in assay [15], 2.35 µM (active); in assay [16], 6.62 µM (active). In addition, the Potency in assay [7] is 209 nM (active); in assay [17], 0.209 µM (active); in assay [18] it was 0.743 µM (active); in assay [8], 0.935 µM (active); in assay [9], 83.3 nM (active); in assay [10], 1.05 µM (active).
`CC1(C)O[C@@H]2C[C@@H]3[C@H]4C[C@@H](F)C5=CC(=O)C=C[C@]5(C)[C@@]4(F)[C@@H](O)C[C@]3(C)[C@]2(C(=O)CO)O1`: the Potency entry in [1], in assay [11], in [12], in [14], in assay [15] and in assay [16] was “inactive” throughout. In assay [18], the Potency result is “inactive”. For the same compound, the Potency was 0.0074 µM (active) in assay [3] and 7.4 nM (active) in [7].
Turning to `CCCCCCCCCC(=O)N[C@@H](Cc1c[nH]c2ccccc12)C(=O)N[C@H](CC(N)=O)C(=O)N[C@@H](CC(=O)O)C(=O)N[C@@H]1C(=O)NCC(=O)N[C@@H](CCCN)C(=O)N[C@@H](CC(=O)O)C(=O)N[C@H](C)C(=O)N[C@@H](CC(=O)O)C(=O)NCC(=O)N[C@H](CO)C(=O)N[C@@H]([C@@H](C)CC(=O)O)C(=O)N[C@@H](CC(=O)c2ccccc2N)C(=O)O[C@@H]1C`, the Potency entry in assay [1], in assay [2], in [3], in assay [4], in assay [5] and in assay [12] was “inactive” in each case. Besides, the Potency result in assay [13], in assay [6], in assay [7], in assay [17], in [18] and in assay [8] was “inactive” in each case.
For `CCCCc1nc2cc(C=CC(=O)NO)ccc2n1CCN(CC)CC`, the Potency in assay [1] is 1.32 µM (active); in assay [3], 0.148 µM (active); in [12], 1.48 µM (active); in [13], 2.64 µM (active); in [15], 0.743 µM (active); in assay [16] it was 1.87 µM (active). Also, the Potency in [7] is 372 nM (active); in assay [18] it was 0.059 µM (active); in assay [9], 209 nM (active).
On to `COc1ccc(C(=O)CC2(O)C(=O)Nc3c(Cl)ccc(Cl)c32)cc1` (stereo not given), for which the Potency in assay [1] is 3.32 µM (active); in [2], 0.526 µM (active); in assay [3], 3.72 µM (active); in assay [19], 1.32 µM (active); in assay [5], 1.18 µM (active); in assay [13] it was 2.35 µM (active). Further, the Potency was 2.35 µM (active) in [14]; 6.62 µM (active) in assay [15]; 13.2 µM (active) in assay [16]; 5260 nM (active) in [7]; 1.05 µM (active) in [17]; 2.09 µM (active) in [18]. Besides, the Potency in [8] was 1.32 µM (active). Also, the Potency entry in assay [12] is “inactive”.
As for `CN1c2cc(O)c(N=NC(N)=O)cc2CC1S(=O)(=O)O` (stereo not given), the Potency entry in [1], in assay [3], in [5], in [13], in assay [14] and in assay [18] was “inactive” each time. Moreover, the Potency entry in assay [8] and in assay [9] was “inactive” throughout. The Potency in assay [19] is 0.0012 µM (active).
The viability is a read-out of living cells in per cent, often relative to untreated cells. Take `Nc1ccn([C@@H]2CS[C@H](CO)O2)c(=O)n1`: the Potency entry in assay [1], in [2], in assay [3], in assay [4], in assay [5] and in assay [13] was “inactive” in each case. Moreover, the Potency result in assay [18] and in assay [8] was “inactive” each time. Further, the Potency in assay [7] is 24100 nM (active); in assay [9], 10800 nM (active). Besides, the viability in assay [10] was 155% [at 92.2 µM] (active).
Consider `Clc1ccc2ncc(-c3cccc(NC4CNC4)n3)n2c1`, for which the Potency in assay [2] was 4.69 µM (active); in assay [3] it was 23.5 µM (active); in [5], 2.35 µM (active); in [12] it was 8.33 µM (active); in assay [13], 14.8 µM (active); in assay [14], 5.9 µM (active). Moreover, the Potency is 16.6 µM (active) in [15]; 11.8 µM (active) in assay [16]; 26400 nM (active) in [7]; 23.5 µM (active) in assay [18]; 5.9 µM (active) in assay [8]. For the same compound, the Potency result in [4], in [11] and in assay [17] was “inactive” throughout.
